The supplement of paper PMC9262897, “Low-cost anti-mycobacterial drug discovery using engineered E. coli” (Nature Communications, 2022)
Structures can show the parent of a compound that is named as a salt. ± gives the standard deviation of the averaged measurements.

What follows are compounds tested on E. coli TESEC Mtb DapB (assay: growth (OD600 after 10 h); higher = more growth (less inhibition)). Conditions: arabinose induction (level): High; compound 0.1 mM; raw OD600 reference: median of DMSO wells […], cell-free background 0.041.
Procedure: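 TESEC E. coli strains in which the native enzyme is deleted and replaced by arabinose-inducible Mtb Asd, DapB, CysH or TrpD, each grown in its selective medium. Strains were screened against the Prestwick library at 0.1 mM and 1% DMSO in 384-well format at low and high arabinose induction. Growth is read as OD600 after 10 h in triplicate.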

| SMILES | growth |
| --- | --- |
| NC12CC3CC(CC(C3)C1)C2 [Adamantamine fumarate] | 0.2 ± 0.0046 |
| COc1cc(N)c(Cl)cc1C(=O)NC1CCN(Cc2ccccc2)CC1 [Clebopride maleate] | 0.2 ± 0.011 |
| CN1CCc2c(c3ccccc3n2Cc2ccccc2)C1 [Mebhydroline 1,5-naphtalenedisulfonate] | 0.187 ± 0.017 |
| CCOc1ccc(NC(C)=O)cc1 [Phenacetin] | 0.208 ± 0.019 |
| CNNCc1ccc(C(=O)NC(C)C)cc1 [Procarbazine hydrochloride] | 0.2 ± 0.017 |
| C[C@]12CC[C@H]3[C@@H](CCC4=CC(=O)CC[C@@]43C)[C@@H]1CC[C@@H]2C(=O)CO [Deoxycorticosterone] | 0.136 ± 0.008 |
| CO/N=C(\C(=O)N[C@@H]1C(=O)N2C(C(=O)OC(C)OC(C)=O)=C(COC(N)=O)CS[C@H]12)c1ccco1 (stereo not given in full) [Cefuroxime axetil] | 0.196 ± 0.022 |
| CC(N)CCCC(C)(C)O (stereo not given) [Heptaminol hydrochloride] | 0.188 ± 0.0059 |
| CC(=O)N(CC(C)C(=O)O)c1c(I)cc(I)c(N)c1I (stereo not given) [Iocetamic acid] | 0.202 ± 0.018 |
| CNCCC(Oc1ccc(C(F)(F)F)cc1)c1ccccc1 (stereo not given) [Fluoxetine hydrochloride] | 0.142 ± 0.036 |
| CC(CNC1CCCCC1)OC(=O)c1ccccc1 (stereo not given) [Hexylcaine hydrochloride] | 0.2 ± 0.027 |
| CC(C)NC[C@@H](O)COc1ccc(CC(N)=O)cc1 [(R)-(+)-Atenolol] | 0.243 ± 0.059 |
| Nc1nc2n[nH]nc2c(=O)[nH]1 [Azaguanine-8] | 0.235 ± 0.032 |
| CN/C(=N\CCSCc1nc[nH]c1C)NC#N [Cimetidine] | 0.181 ± 0.012 |
| O=C1NCN(c2ccccc2)C12CCN(CCCC(c1ccc(F)cc1)c1ccc(F)cc1)CC2 [Fluspirilen] | 0.167 ± 0.014 |
| C[n+]1ccccc1/C=N/O [Pralidoxime chloride] | 0.223 ± 0.011 |
| Oc1c(Cl)cc(Cl)c(Cl)c1Cc1c(O)c(Cl)cc(Cl)c1Cl [Hexachlorophene] | 0.0536 ± 0.0015 |
| COc1cccc2c1C(=O)c1c(O)c3c(c(O)c1C2=O)C[C@@](O)(C(=O)CO)C[C@@H]3O[C@H]1C[C@H](N)[C@@H](O)[C@H](C)O1 [Epirubicin hydrochloride] | 0.0567 ± 0.0034 |
| Cc1ncc([N+](=O)[O-])n1CC(C)O (stereo not given) [Secnidazole] | 0.2001 ± 0.001 |
| Cn1cnc2c1c(=O)[nH]c(=O)n2C [Theobromine] | 0.206 ± 0.008 |

Same assay, conditions: arabinose induction (level): Low; compound 0.1 mM; raw OD600 reference: median of DMSO wells 0.227, cell-free background 0.041

| SMILES | growth |
| --- | --- |
| NC12CC3CC(CC(C3)C1)C2 [Adamantamine fumarate] | 0.214 ± 0.0073 |
| COc1cc(N)c(Cl)cc1C(=O)NC1CCN(Cc2ccccc2)CC1 [Clebopride maleate] | 0.223 ± 0.031 |
| CN1CCc2c(c3ccccc3n2Cc2ccccc2)C1 [Mebhydroline 1,5-naphtalenedisulfonate] | 0.207 ± 0.0028 |
| CCOc1ccc(NC(C)=O)cc1 [Phenacetin] | 0.224 ± 0.012 |
| CNNCc1ccc(C(=O)NC(C)C)cc1 [Procarbazine hydrochloride] | 0.27 ± 0.022 |
| C[C@]12CC[C@H]3[C@@H](CCC4=CC(=O)CC[C@@]43C)[C@@H]1CC[C@@H]2C(=O)CO [Deoxycorticosterone] | 0.165 ± 0.0069 |
| CO/N=C(\C(=O)N[C@@H]1C(=O)N2C(C(=O)OC(C)OC(C)=O)=C(COC(N)=O)CS[C@H]12)c1ccco1 (stereo not given in full) [Cefuroxime axetil] | 0.215 ± 0.057 |
| CC(N)CCCC(C)(C)O (stereo not given) [Heptaminol hydrochloride] | 0.195 ± 0.02 |
| CC(=O)N(CC(C)C(=O)O)c1c(I)cc(I)c(N)c1I (stereo not given) [Iocetamic acid] | 0.202 ± 0.019 |
| CNCCC(Oc1ccc(C(F)(F)F)cc1)c1ccccc1 (stereo not given) [Fluoxetine hydrochloride] | 0.132 ± 0.0058 |
| CC(CNC1CCCCC1)OC(=O)c1ccccc1 (stereo not given) [Hexylcaine hydrochloride] | 0.233 ± 0.024 |
| CC(C)NC[C@@H](O)COc1ccc(CC(N)=O)cc1 [(R)-(+)-Atenolol] | 0.25 ± 0.017 |
| Nc1nc2n[nH]nc2c(=O)[nH]1 [Azaguanine-8] | 0.26 ± 0.084 |
| CN/C(=N\CCSCc1nc[nH]c1C)NC#N [Cimetidine] | 0.206 ± 0.025 |
| O=C1NCN(c2ccccc2)C12CCN(CCCC(c1ccc(F)cc1)c1ccc(F)cc1)CC2 [Fluspirilen] | 0.19 ± 0.021 |
| C[n+]1ccccc1/C=N/O [Pralidoxime chloride] | 0.284 ± 0.0069 |
| Oc1c(Cl)cc(Cl)c(Cl)c1Cc1c(O)c(Cl)cc(Cl)c1Cl [Hexachlorophene] | 0.053 ± 0.00044 |
| COc1cccc2c1C(=O)c1c(O)c3c(c(O)c1C2=O)C[C@@](O)(C(=O)CO)C[C@@H]3O[C@H]1C[C@H](N)[C@@H](O)[C@H](C)O1 [Epirubicin hydrochloride] | 0.0562 ± 0.0015 |
| Cc1ncc([N+](=O)[O-])n1CC(C)O (stereo not given) [Secnidazole] | 0.216 ± 0.024 |
| Cn1cnc2c1c(=O)[nH]c(=O)n2C [Theobromine] | 0.249 ± 0.036 |
